Sfp inh = qHTS Assay for Inhibitors of Bacillus subtilis Sfp phosphopantetheinyl transferase (PPTase); Potency, µM, without a hit: largest response in the series, negative = inhibition, usual class: inhibitors; hit rate 3.5% among 310,000; 4'-phosphopantetheinyl transferase ffp (Bacillus subtilis), Q9F4F7; Biochemical Sfp PPTase activity, qHTS;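 further: the enzyme is Sfp with the accession as filed and its product quenches rhodamine fluorescence; 0% = enzyme reaction without inhibitor and -100% = no enzyme wells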
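Buffer: 50 mM Hepes-Na pH 7.6, 10 mM MgCl2, 0.01% Nonidet P-40, 0.01% BSA. Enzyme 15 nM, pre-exposed to compound 15 min; substrates then added and fluorescence change tracked over 30 min.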
Epigenetic reg = Quantitative High-Throughput Screen for Regulators of Epigenetic Control; murine LDR cells, GFP reporter derepression, 30 h; Potency, µM (top dose mostly 53.9 µM), inactives show at the top dose GFP activation, most hits filed as activators; hit rate 0.2% among 280,000; AID 1865, 2009; further: % of control where 0% means no effect; nearly all actives have a fitted effect of over 60% in size
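Readout is the number of GFP-expressing murine LDR cells, counted by cytometry following washing. Cells were treated with compound for 30 h at 37 C; the stably integrated CMV-GFP locus is normally silent.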
PINK1 modulator = A Quantitative High throughput Screen to Identify Chemical Modulators of PINK1 Expression; Potency, µM (series often up to 76.6 µM), inactives show top-dose activation (PINK1 increase), usual class: activators; PINK1 immunofluorescence, high-content cytometry, 24 h; hit rate 0.2% among 410,000; active means well fitted activation curve with a large enough effect; inconclusive means small, poorly fitted or top-dose-only effect; cell line not stated here; further: % of control where 0% means no effect; nearly all actives have a fitted effect of over 65% in size
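A stable cell line was treated with compounds at 5 concentrations for 24 hours, with CCCP as control. PINK1 levels and mitochondrial localization were measured by immunofluorescence with mitochondrial, cell and nuclear markers after fixation, read by laser-scanning cytometry.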
VP16 counter = VP16 counterscreen qHTS for inhibitors of ROR gamma transcriptional activity; Drosophila S2 Gal4-VP16 UAS-luciferase, luminescence, 20 h; Potency, µM (top dose mostly 53.6 µM), for inactives: at the highest dose activity, negative = inhibition, most hits filed as inhibitors; hit rate 3.5% among 310,000; AID 2546, 2010;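 further: Gal4-VP16 expression switched on by copper sulfate through the metallothionein promoter; on the % scale 0 is the no-effect control and ±100 the full control effect; nearly all actives have a fitted effect of over 50% in size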
RORg inh = qHTS for inhibitors of ROR gamma transcriptional activity; hit rate 5.4% among 310,000; Nuclear receptor ROR-gamma (Mus musculus), P51450; Potency, µM (titrated, usually from 53.6 µM), inactives show at the highest dose activity change, negative = inhibition, most hits filed as inhibitors; Drosophila S2 Gal4-RORgamma UAS-luciferase reporter, 20 h; further: on the % scale 0 is the no-effect control and ±100 the full control effect; nearly all actives have a fitted effect of over 60% in size
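Drosophila S2 cells stably expressing Gal4-DBD/mouse RORγ fusion under metallothionein promoter plus UAS-luciferase; compound 1 h, then 700 uM CuSO4 induction for 20 h at ambient temperature; inhibition read as reduced luminescence.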
ClpP mod = qHTS Assay for Activators of ClpP; ATP-dependent Clp protease proteolytic subunit (Bacillus subtilis (strain 168)), P80244; purified B. subtilis ClpP, FRET peptide cleavage, 20 min; Potency, µM (highest dose often 57.5 µM), for the others: at the highest dose activity change, negative = active; hit rate 1.9% among 340,000; AID 651965, 2013; active means well fitted falling curve with a large enough effect; inconclusive means small, poorly fitted or top-dose-only effect; inactive means no such curve, though single readings can be large or run the other way; further: the source files actives as falling curves though it sought activators and does not explain the sign; nearly all actives have a fitted effect of over 65% in size
Target sequence (P80244 whole entry, looked up): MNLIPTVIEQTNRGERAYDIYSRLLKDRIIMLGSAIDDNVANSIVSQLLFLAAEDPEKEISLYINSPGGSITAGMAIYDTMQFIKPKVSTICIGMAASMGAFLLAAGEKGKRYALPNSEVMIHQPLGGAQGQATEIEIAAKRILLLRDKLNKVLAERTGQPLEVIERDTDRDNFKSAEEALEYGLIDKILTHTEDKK
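FRET quenching reversal measured ClpP activation: 10 microg/mL B. subtilis ClpP at pH 8 with the FRET-FV decapeptide, read at 430 nm after 320 nm excitation. The 20-min minus 0-min signal was scaled between DMSO/no-enzyme wells and ADEP (5.8 microM final).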
An asterisk follows results filed as active; [ ] = remark or other dose. A selection: hits, their analogues and other compounds. The true share with any hit is near 8.1%. Unless noted, the call rests on the fitted dose curve; in most records, active means well fitted curve in the direction sought with a large enough effect; inconclusive means small, poorly fitted or top-dose-only effect, or another doubt; inactive means no such curve, though single readings can be large; an effect the other way counts as inactive or inconclusive. Potency means the concentration at half of the fitted maximal effect.

What do the screens show for `O=C1NN(c2ccccc2)C(=O)/C1=C\c1coc2ccc(O)cc2c1=O`?
Sfp inh: 79.4µM*; Epigenetic reg: -2.1%; PINK1 modulator: 11.1%; VP16 counter: 0.5%; RORg inh: -28.5%; ClpP mod: -0.2%

How did CC(C)(C)c1ccc(C(=O)C[n+]2cc(Br)cc(Br)c2)cc1 do in these assays?
PINK1 modulator: 0.9%; ClpP mod: -1.1%

Results for COc1ccc(C)cc1NC(=O)CSc1nc(=O)n(Cc2ccco2)c2c1CCC2 ?
Epigenetic reg: -0.1%; PINK1 modulator: -0.6%; ClpP mod: -0.1%

How did COc1cc(CN2CCOc3ccc(CN4CCC(O)(c5cccnc5)CC4)cc3C2)ccc1F do in these assays?
PINK1 modulator: -0.3%

What do the screens show for `COc1ccc(-c2nn(-c3ccccc3)cc2CNC(=O)c2cccc([N+](=O)[O-])c2)cc1`?
Sfp inh: -6.9%; Epigenetic reg: -1.1%; PINK1 modulator: 2.0%; VP16 counter: 8.91µM*; RORg inh: inconclusive

How did NC(=S)NNc1cc(Cl)cc(Cl)c1 do in these assays?
Sfp inh: 14.1µM*; Epigenetic reg: -0.8%; PINK1 modulator: -0.7%; VP16 counter: 3.98µM*; RORg inh: 2.24µM*; ClpP mod: 0.5%

What do the screens show for `C/C(=N\NC(=S)NC(C)C)c1ccccc1`?
Sfp inh: -3.5%; Epigenetic reg: 0.0%; PINK1 modulator: 0.7%; VP16 counter: 3.55µM*; RORg inh: 0.562µM*; ClpP mod: -0.8%

What do the screens show for `C=CC(C)(C)c1[nH]c2ccccc2c1C1=C(O)C(=O)C(c2c[nH]c3c(CC=C(C)C)cccc23)=C(O)C1=O`?
Sfp inh: -23.7%; Epigenetic reg: 0.8%; VP16 counter: inconclusive; RORg inh: 2.7%

What do the screens show for `CCOCCCNC(=O)/C(C#N)=C/c1ccc([N+](=O)[O-])o1`?
Sfp inh: 0.6%; Epigenetic reg: 3.98µM*; PINK1 modulator: -0.2%; VP16 counter: 1.3%; RORg inh: 12.4%

How did S=C(NCCCNC(=S)Nc1ccccc1)Nc1ccccc1 do in these assays?
Sfp inh: -11.0%; Epigenetic reg: 1.0%; PINK1 modulator: 0.2%; VP16 counter: 5.1%; RORg inh: inconclusive; ClpP mod: 1.3%

Results for COc1cc(/C=C2/C(=O)N(c3ccc(C(=O)O)cc3)N=C2C)cc(OC)c1O ?
Sfp inh: 39.8µM*; PINK1 modulator: 3.7%; VP16 counter: -0.9%; RORg inh: -17.1%

What do the screens show for `O=C(CCl)N(Cc1ccccc1)c1ccccc1`?
Sfp inh: 10.7%; Epigenetic reg: 0.0%; PINK1 modulator: -2.1%; VP16 counter: inconclusive; RORg inh: 11.2µM*; ClpP mod: -0.4%

What do the screens show for `COc1ccccc1C(=O)N(CCC1CCCN1C)c1nc2ccccc2s1` (stereo not drawn)?
Sfp inh: 0.5%; Epigenetic reg: 1.0%; PINK1 modulator: 0.5%; VP16 counter: inconclusive; RORg inh: 7.08µM*

How did COc1ccccc1-c1ccnc(-n2ncc(C(=O)N[C@H]3CCCCNC3=O)c2C2CC2)n1 do in these assays?
PINK1 modulator: 9.8%

Results for C=C1C(=O)O[C@@H]2C[C@@H](C)[C@@H]3C=CC(=O)[C@@]3(C)[C@@H](OC(C)=O)[C@H]12 ?
Sfp inh: inconclusive; Epigenetic reg: 3.2%; PINK1 modulator: -0.8%; VP16 counter: 1.26µM*; RORg inh: 1.26µM*; ClpP mod: 0.1%

What do the screens show for `Nc1cccc2c(O)cc(S(=O)(=O)O)cc12`?
PINK1 modulator: 0.5%

Screens: PubChem BioAssay, National Center for Advancing Translational Sciences (NCATS)
